# From PubChem BioAssay
# Unmarked numbers belong to inactive results. The source made the active and inactive calls.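 Rule for the calls: active = inhibition at or above 50% relative to wild type and mutant plate controls; inactive = inhibition below 50%.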
# Assay: inhibitors of Chlamydomonas gravitaxis, primary screen, whole organism, Chlamydomonas reinhardtii, WT vs cilia-less mutant, absorbance, 96-well (AID 463189);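 note: 0% = wild type cc124 cells in DMSO and 100% = ciliumless bld1 mutant cells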
# Settings: OD600 absorbance, 2 days, at 10 µM, hits give high values
row,Compound,inhibition
1,Cc1nc2n(c(=O)c1CCN1CCC(c3noc4cc(F)ccc34)CC1)CCCC2,2.59%
2,C/C(=C\c1ccc(C(=O)O)cc1)c1ccc2c(c1)C(C)(C)CCC2(C)C,9.5%
3,CC(C)c1ccc2c(c1)c(SC(C)(C)C)c(CC(C)(C)C(=O)O)n2Cc1ccc(Cl)cc1,9.82%
4,Cc1ccc(O)c(N=Nc2ccccc2)n1,-1.99%
5,COc1ccc(C(=O)NCc2cccnc2)cc1C(=O)NCc1cccnc1,6.89%
6,Cc1ccc(OCC(O)C(C)NC(C)C)c2c1CCC2 (stereo not given),-3.42%
7,COc1cc2ncnc(Nc3cccc(Cl)c3)c2cc1OC,-7.15%
8,C[C@H](NC(=O)/C(C#N)=C/c1ccc(O)c(O)c1)c1ccccc1,-0.423%
9,COc1ccc2[nH]c(I)c(CCNC(C)=O)c2c1,-0.69%
10,CCN1CCc2nc(N)oc2CC1,6.74%
11,NCCCCNCCCN,-15.4%
12,O=C1NC(c2cccc([N+](=O)[O-])c2)=CCN1c1ccccc1O,-0.979%
13,NC(=NCc1ccc(Cl)c(Cl)c1)NC(=O)c1nc(Cl)c(N)nc1N,7.67%
14,CC(C)(C)c1cc(/C=C(\C#N)C(N)=S)cc(C(C)(C)C)c1O,35.4%
15,CN(C)CCC(c1ccccc1)c1ccccn1 (stereo not given),7.99%
16,FC(F)(F)c1ccccc1-n1ccnc1,2.41%
17,CN1CCN(CC/C=C2/c3ccccc3Sc3ccc(S(=O)(=O)N(C)C)cc32)CC1,19.2%
18,C[N+](C)(C)CCO,2.98%
19,Nc1ccn([C@H]2CC[C@@H](CO)O2)c(=O)n1,-7.35%
20,CCCCCCN(CCCCCC)C(=O)Cc1c(-c2ccc(F)cc2)[nH]c2ccccc12,8.52%

row,Compound,inhibition
1,CC(N)(C(=O)O)c1ccc(C(=O)O)cc1 (stereo not given),5.26%
2,Clc1ccc(C(c2ccccc2Cl)C(Cl)Cl)cc1 (stereo not given),11.1%
3,C#CCn1c(=O)c2c(ncn2C)n(C)c1=O,3.25%
4,C[N+]1(CCCCC[N+]2(C)CCCC2)CCCC1,-4.7%
5,CC(=O)N[C@H](C(=O)O)C(C)(C)SN=O,3.53%
6,NC(C(=O)N[C@@H]1C(=O)N2C(C(=O)O)=C(Cl)CS[C@H]12)c1ccccc1 (stereo not given in full),7.28%
7,N=C(N)c1ccc(OCCCCCOc2ccc(C(=N)N)cc2)cc1 (tested in a mixture with another compound),143% (active)
8,CCOC(=O)c1ncn2c1CN(C)C(=O)c1cc(F)ccc1-2,1.79%
9,O=c1[nH]c2cc(C(F)(F)F)ccc2n1-c1cc(C(F)(F)F)ccc1O,-0.852%
10,NC(=O)CNCCC(c1ccccc1)c1ccccc1,-2.16%
11,Nc1nc(Cl)nc2c1ncn2[C@@H]1O[C@H](CO)[C@H](O)C1O (stereo not given in full),1.82%
12,NCCCCCC(=O)O,3.27%
13,[N-]=[N+]=Nc1ccc(C(=O)CSC[C@H](NC(=O)CC[C@H](N)C(=O)O)C(=O)NCC(=O)O)cc1,-0.598%
14,CC(C)(Sc1ccc(CCN(CCCCC2CCCCC2)C(=O)NC2CCCCC2)cc1)C(=O)O,-0.647%
15,CCSC(=N)N,4.79%
16,O=C(O)CP(=O)(O)O,7.76%
17,CCOC(=O)C(C)(C)Oc1ccc(Cl)cc1,-6.65%
18,CCCN(CC1CC1)c1nc(C)nc(Nc2c(Cl)cc(Cl)cc2Cl)c1Cl,3.71%
19,CN(C)CC[C@@H](c1ccc(Br)cc1)c1ccccn1,15%
20,CNc1cc(NS(=O)(=O)c2ccc(N)cc2)nc(NC)n1,-3.79%
